# Assay results taken from the supplement of paper PMC4466140.
# How the values were obtained:
# Experiment in all cases: SPOT peptide array binding signal intensity (averaged, normalized) (arbitrary units (background-subtracted, floor 0; scale differs between SH3 domains)); higher = stronger binding of the SH3 domain to the peptide
# AgAbp1 = biological target: AgAbp1
# Method in brief: (§1)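 Detection of bound protein relied on anti-GST antibody, an HRP anti-mouse secondary and luminol, with imaging and quantification in Genespotter. The bound protein was GST-fused SH3 domains from four yeast species, incubated at 10 μg/ml overnight at 4°C in TBS-based blocking buffer on cellulose membranes carrying synthetic 15-mer peptides with cysteines replaced by serines. Binding signal is normalized, background-subtracted spot intensity averaged over replicates, in arbitrary units that differ between domains.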
# AgBbc1 = biological target: AgBbc1
# Method in brief: as §1
# AgBem1-D1 = biological target: AgBem1-D1
# Method in brief: as §1
# AgBzz1-D1 = biological target: AgBzz1-D1
# Method in brief: as §1
# AgBzz1-D2 = biological target: AgBzz1-D2
# Method in brief: as §1
# AgCyk3 = biological target: AgCyk3
# Method in brief: as §1
# AgFus1 = biological target: AgFus1
# Method in brief: as §1
# AgHof1 = biological target: AgHof1
# Method in brief: as §1
# AgHse1 = biological target: AgHse1
# Method in brief: as §1
# AgLsb1 = biological target: AgLsb1
# Method in brief: as §1
# AgLsb4 = biological target: AgLsb4
# Method in brief: as §1
# AgMyo5 = biological target: AgMyo5
# Method in brief: as §1
# AgNbp2 = biological target: AgNbp2
# Method in brief: as §1
# AgRvs167 = biological target: AgRvs167
# Method in brief: as §1
# AgSho1 = biological target: AgSho1
# Method in brief: as §1
# AgSla1-D1-D2 = biological target: AgSla1-D1-D2
# Method in brief: as §1
# AgSla1-D3 = biological target: AgSla1-D3
# Method in brief: as §1
# CaAbp1-D1 = biological target: CaAbp1-D1
# Method in brief: as §1
# CaAbp1-D2 = biological target: CaAbp1-D2
# Method in brief: as §1
# CaBbc1 = biological target: CaBbc1
# Method in brief: as §1
# CaBem1-D1 = biological target: CaBem1-D1
# Method in brief: as §1
# CaBzz1-D1 = biological target: CaBzz1-D1
# Method in brief: as §1
# CaBzz1-D2 = biological target: CaBzz1-D2
# Method in brief: as §1
# CaCyk3 = biological target: CaCyk3
# Method in brief: as §1
# CaFus1 = biological target: CaFus1
# Method in brief: as §1
# CaHof1 = biological target: CaHof1
# Method in brief: as §1
# CaHse1 = biological target: CaHse1
# Method in brief: as §1
# CaLsb1 = biological target: CaLsb1
# Method in brief: as §1
# CaLsb4 = biological target: CaLsb4
# Method in brief: as §1
# CaMyo5 = biological target: CaMyo5
# Method in brief: as §1
# CaNbp2 = biological target: CaNbp2
# Method in brief: as §1
# CaRvs167 = biological target: CaRvs167
# Method in brief: as §1
# CaRvs167-3 = biological target: CaRvs167-3
# Method in brief: as §1
# CaSho1 = biological target: CaSho1
# Method in brief: as §1
# CaSla1-D1-D2 = biological target: CaSla1-D1-D2
# Method in brief: as §1
# CaSla1-D3 = biological target: CaSla1-D3
# Method in brief: as §1
# ScAbp1 = biological target: ScAbp1
# Method in brief: as §1
# ScBbc1 = biological target: ScBbc1
# Method in brief: as §1
# ScBem1-D1 = biological target: ScBem1-D1
# Method in brief: as §1
# ScBzz1-D1 = biological target: ScBzz1-D1
# Method in brief: as §1
# ScBzz1-D2 = biological target: ScBzz1-D2
# Method in brief: as §1
# ScCyk3 = biological target: ScCyk3
# Method in brief: as §1
# ScFus1 = biological target: ScFus1
# Method in brief: as §1
# ScHof1 = biological target: ScHof1
# Method in brief: as §1
# ScHse1 = biological target: ScHse1
# Method in brief: as §1
# ScLsb1 = biological target: ScLsb1
# Method in brief: as §1
# ScLsb2 = biological target: ScLsb2
# Method in brief: as §1
# ScLsb3 = biological target: ScLsb3
# Method in brief: as §1
# ScLsb4 = biological target: ScLsb4
# Method in brief: as §1
# ScMyo3 = biological target: ScMyo3
# Method in brief: as §1
# ScMyo5 = biological target: ScMyo5
# Method in brief: as §1
# ScNbp2 = biological target: ScNbp2
# Method in brief: as §1
# ScPex13 = biological target: ScPex13
# Method in brief: as §1
# ScRvs167 = biological target: ScRvs167
# Method in brief: as §1
# ScSho1 = biological target: ScSho1
# Method in brief: as §1
# ScSla1-D1-D2 = biological target: ScSla1-D1-D2
# Method in brief: as §1
# ScSla1-D3 = biological target: ScSla1-D3
# Method in brief: as §1
# SpAbp1-D1 = biological target: SpAbp1-D1
# Method in brief: as §1
# SpBbc1 = biological target: SpBbc1
# Method in brief: as §1
# SpBzz1-D1 = biological target: SpBzz1-D1
# Method in brief: as §1
# SpBzz1-D2 = biological target: SpBzz1-D2
# Method in brief: as §1
# SpCyk3 = biological target: SpCyk3
# Method in brief: as §1
# SpHof1 = biological target: SpHof1
# Method in brief: as §1
# SpHof1-2 = biological target: SpHof1-2
# Method in brief: as §1
# SpHof1-3 = biological target: SpHof1-3
# Method in brief: as §1
# SpHse1 = biological target: SpHse1
# Method in brief: as §1
# SpLsb1 = biological target: SpLsb1
# Method in brief: as §1
# SpLsb4 = biological target: SpLsb4
# Method in brief: as §1
# SpMyo1 = biological target: SpMyo1
# Method in brief: as §1
# SpNbp2 = biological target: SpNbp2
# Method in brief: as §1
# SpPex13 = biological target: SpPex13
# Method in brief: as §1
# SpRvs167 = biological target: SpRvs167
# Method in brief: as §1
# SpSla1-D1-D2 = biological target: SpSla1-D1-D2
# Method in brief: as §1
# SpSla1-D3 = biological target: SpSla1-D3
# Method in brief: as §1
binder,measurement,setting,value
NFFRKKLGIPRKLKR,SPOT peptide array binding signal intensity,AgAbp1,227
same,SPOT peptide array binding signal intensity,AgBbc1,12
same,SPOT peptide array binding signal intensity,AgBem1-D1,94
same,SPOT peptide array binding signal intensity,AgBzz1-D1,20
same,SPOT peptide array binding signal intensity,AgBzz1-D2,45
same,SPOT peptide array binding signal intensity,AgCyk3,1.5
same,SPOT peptide array binding signal intensity,AgFus1,142
same,SPOT peptide array binding signal intensity,AgHof1,13.2
same,SPOT peptide array binding signal intensity,AgHse1,1980
same,SPOT peptide array binding signal intensity,AgLsb1,3.5
same,SPOT peptide array binding signal intensity,AgLsb4,99
same,SPOT peptide array binding signal intensity,AgMyo5,2
same,SPOT peptide array binding signal intensity,AgNbp2,44
same,SPOT peptide array binding signal intensity,AgRvs167,5.33
same,SPOT peptide array binding signal intensity,AgSho1,73
same,SPOT peptide array binding signal intensity,AgSla1-D1-D2,368
same,SPOT peptide array binding signal intensity,AgSla1-D3,1.5
same,SPOT peptide array binding signal intensity,CaAbp1-D1,1000
same,SPOT peptide array binding signal intensity,CaAbp1-D2,1180
same,SPOT peptide array binding signal intensity,CaBbc1,31.5
same,SPOT peptide array binding signal intensity,CaBem1-D1,4
same,SPOT peptide array binding signal intensity,CaBzz1-D1,47.5
same,SPOT peptide array binding signal intensity,CaBzz1-D2,26
same,SPOT peptide array binding signal intensity,CaCyk3,≤ 0
same,SPOT peptide array binding signal intensity,CaFus1,729
same,SPOT peptide array binding signal intensity,CaHof1,0.5
same,SPOT peptide array binding signal intensity,CaHse1,37.2
same,SPOT peptide array binding signal intensity,CaLsb1,1
same,SPOT peptide array binding signal intensity,CaLsb4,≤ 0
same,SPOT peptide array binding signal intensity,CaMyo5,0.75
same,SPOT peptide array binding signal intensity,CaNbp2,189
same,SPOT peptide array binding signal intensity,CaRvs167,8.83
same,SPOT peptide array binding signal intensity,CaRvs167-3,47
same,SPOT peptide array binding signal intensity,CaSho1,447
same,SPOT peptide array binding signal intensity,CaSla1-D1-D2,11
same,SPOT peptide array binding signal intensity,CaSla1-D3,2.5
same,SPOT peptide array binding signal intensity,ScAbp1,146
same,SPOT peptide array binding signal intensity,ScBbc1,4.5
same,SPOT peptide array binding signal intensity,ScBem1-D1,14
same,SPOT peptide array binding signal intensity,ScBzz1-D1,9
same,SPOT peptide array binding signal intensity,ScBzz1-D2,13.5
same,SPOT peptide array binding signal intensity,ScCyk3,53
same,SPOT peptide array binding signal intensity,ScFus1,314
same,SPOT peptide array binding signal intensity,ScHof1,1.25
same,SPOT peptide array binding signal intensity,ScHse1,1910
same,SPOT peptide array binding signal intensity,ScLsb1,13.5
same,SPOT peptide array binding signal intensity,ScLsb2,8
same,SPOT peptide array binding signal intensity,ScLsb3,103
same,SPOT peptide array binding signal intensity,ScLsb4,3
same,SPOT peptide array binding signal intensity,ScMyo3,≤ 0
same,SPOT peptide array binding signal intensity,ScMyo5,0.5
same,SPOT peptide array binding signal intensity,ScNbp2,68
same,SPOT peptide array binding signal intensity,ScPex13,0.5
same,SPOT peptide array binding signal intensity,ScRvs167,2.33
same,SPOT peptide array binding signal intensity,ScSho1,473
same,SPOT peptide array binding signal intensity,ScSla1-D1-D2,38.5
same,SPOT peptide array binding signal intensity,ScSla1-D3,6.25
same,SPOT peptide array binding signal intensity,SpAbp1-D1,462
same,SPOT peptide array binding signal intensity,SpBbc1,3
same,SPOT peptide array binding signal intensity,SpBzz1-D1,50
KRRAPPPVPKKPSSR,SPOT peptide array binding signal intensity,CaNbp2,2600
same,SPOT peptide array binding signal intensity,CaRvs167,130
same,SPOT peptide array binding signal intensity,CaRvs167-3,21.8
same,SPOT peptide array binding signal intensity,CaSho1,269
same,SPOT peptide array binding signal intensity,CaSla1-D1-D2,3450
same,SPOT peptide array binding signal intensity,CaSla1-D3,1040
same,SPOT peptide array binding signal intensity,ScAbp1,3030
same,SPOT peptide array binding signal intensity,ScBbc1,669
same,SPOT peptide array binding signal intensity,ScBem1-D1,29
same,SPOT peptide array binding signal intensity,ScBzz1-D1,2330
same,SPOT peptide array binding signal intensity,ScBzz1-D2,82.5
same,SPOT peptide array binding signal intensity,ScCyk3,13
same,SPOT peptide array binding signal intensity,ScFus1,45.5
same,SPOT peptide array binding signal intensity,ScHof1,0.5
same,SPOT peptide array binding signal intensity,ScHse1,448
same,SPOT peptide array binding signal intensity,ScLsb1,517
same,SPOT peptide array binding signal intensity,ScLsb2,684
same,SPOT peptide array binding signal intensity,ScLsb3,4730
same,SPOT peptide array binding signal intensity,ScLsb4,105
same,SPOT peptide array binding signal intensity,ScMyo3,439
same,SPOT peptide array binding signal intensity,ScMyo5,380
same,SPOT peptide array binding signal intensity,ScNbp2,6200
same,SPOT peptide array binding signal intensity,ScPex13,512
same,SPOT peptide array binding signal intensity,ScRvs167,1260
same,SPOT peptide array binding signal intensity,ScSho1,3480
same,SPOT peptide array binding signal intensity,ScSla1-D1-D2,4950
same,SPOT peptide array binding signal intensity,ScSla1-D3,1400
same,SPOT peptide array binding signal intensity,SpAbp1-D1,6350
same,SPOT peptide array binding signal intensity,SpBbc1,192
same,SPOT peptide array binding signal intensity,SpBzz1-D1,1370
same,SPOT peptide array binding signal intensity,SpBzz1-D2,1470
same,SPOT peptide array binding signal intensity,SpCyk3,2.5
same,SPOT peptide array binding signal intensity,SpHof1,218
same,SPOT peptide array binding signal intensity,SpHof1-2,37.8
same,SPOT peptide array binding signal intensity,SpHof1-3,591
same,SPOT peptide array binding signal intensity,SpHse1,179
same,SPOT peptide array binding signal intensity,SpLsb1,1780
same,SPOT peptide array binding signal intensity,SpLsb4,2060
same,SPOT peptide array binding signal intensity,SpMyo1,416
same,SPOT peptide array binding signal intensity,SpNbp2,188
same,SPOT peptide array binding signal intensity,SpPex13,22
same,SPOT peptide array binding signal intensity,SpRvs167,1820
same,SPOT peptide array binding signal intensity,SpSla1-D1-D2,1660
same,SPOT peptide array binding signal intensity,SpSla1-D3,1.5
